# Results as given in PubChem BioAssay (NCATS).
# Results filed as inconclusive are left out. A call without a number means that no potency is given here. Active and inactive are the calls of the source. Unless noted, calls follow the shape of the dose curve; as a rule, active = well fitted curve in the direction sought with a large enough effect; inconclusive = small, poorly fitted or top-dose-only effect, or another doubt; inactive = no such curve, though single readings can be large; an effect the other way counts as inactive or inconclusive.
# System: not listed separately
# Test: qHTS for differential inhibitors of proliferation of Plasmodium falciparum line W2 (AID 1883);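 also: parasites grown with compound for 72 h before lysis and staining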; also: potency is read from the fitted curve at half-maximal effect
# Conditions: Potency: Plasmodium falciparum W2 proliferation inhibition; series mostly up to 28.7 µM
row,Compound,Potency
1,O=[N+]([O-])c1ccc(-c2nc(-c3ccc(F)cc3)c(-c3ccncc3)[nH]2)cc1,3.98 µM (active)
2,C[N+](C)(C)CCO,inactive
3,NC(N)=NCCCCN=C(N)N,inactive
4,Brc1ccc([C@H]2CN3CCSC3=N2)cc1,7.94 µM (active)
5,CN(C)c1cc2c(Nc3ccc4c(cnn4Cc4ccccc4)c3)ncnc2cn1,3.55 µM (active)

# System: not listed separately
# Test: qHTS for differential inhibitors of proliferation of Plasmodium falciparum line HB3 (AID 1886);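 also: parasites grown with compound for 72 h before SYBR Green readout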; also: potency is read from the fitted curve at half-maximal effect
# Conditions: Potency: Plasmodium falciparum HB3 proliferation inhibition; series mostly up to 28.7 µM
row,Compound,Potency
1,COc1ccccc1N1CCN(CCN2C(=O)CC3(CCCC3)CC2=O)CC1,inactive
2,O=[N+]([O-])c1ccc(-c2nc(-c3ccc(F)cc3)c(-c3ccncc3)[nH]2)cc1,4.47 µM (active)
3,C[N+](C)(C)CCO,inactive
4,CC(C)N(CCC(=O)c1ccc2ccccc2c1)Cc1ccccc1,inactive
5,C[C@]12CCC(=O)C=C1CC[C@@H]1[C@@H]2[C@@H](O)C[C@@]2(C)[C@H]1CC[C@]2(O)C(=O)COC(=O)CCC(=O)O,inactive
6,CN(C)c1cc2c(Nc3ccc4c(cnn4Cc4ccccc4)c3)ncnc2cn1,4.47 µM (active)
7,O=C1NC(c2cccc([N+](=O)[O-])c2)=CCN1c1ccccc1O,inactive

# System: not listed separately
# Test: qHTS Assay for Modulators of Human Peripheral Myelin Protein 22 (PMP22) Expression/Activity (AID 1967; active = well fitted curve in the direction sought with a large enough effect in the signal ratio; the % refers to the signal ratio)
# Conditions: Cell-based PMP22 reporter, dual-color luciferase ratio, 0% = compound-free control cells, mouse Pmp22 promoter in mouse Schwann cells; series mostly up to 115 µM
# Text: Charcot-Marie-Tooth-Association [CMTA]
# NIH Chemical Genomics Center [NCGC]
# Charcot-Marie-Tooth (CMT) disease was first characterized by Jean-Martin Charcot and Pierre Marie in France and, independently, by Howard Henry Tooth in England in 1886. CMT is one of the most common inherited neurological diseases, affecting about 125,000 Americans. […] The most common cause of CMT is known as CMT1A, and is caused by a duplication of the PMP22 gene, leading to over-expression of this protein. PMP22 is a glycosylated intrinsic membrane protein accounting for 2-5% of the myelin protein content and over-expression leads to demyelination and subsequently axonal loss.
# A cell-based assay for PMP22 expression modulation was developed by Drs. Ned Mantei and Ueli Suter on behalf of the CMTA. This assay employs a mouse Schwann cell line, MSC80 (Boutry et al., 1992), that was engineered to have the mouse Pmp22 promoter driving expression of a green light-emitting click beetle luciferase (CBG68; Chroma-Gl developed by Promega Corp). A red light-emitting click beetle luciferase (CBR; developed by Promega Corp: CBG68 and CBR differ by only a few amino acids within the D-luciferin binding pocket) under control of the EF-alpha promoter is also stably expressed in the same cells for use as an internal control for nonspecific promoter- or reporter-based effects.
# NCGC Assay Protocol Summary:
# Cells were seeded in white solid 1536-well plates at between 500-750 cells/4uL in DMEM medium containing 10% FBS, w/o phenol red. After overnight incubation at 37 degree Celsius/5% C02, 23 nL of compounds or DMSO were delivered to each well using a pin tool, followed by 24h-incubation at 37 degree Celsius/5% C02. Then 4 uL Chroma-Glo luminescent substrate mix (Promega) was added to each well. Luminescence was measured on a ViewLux plate reader (Perkin Elmer) using a 540/25 nm filter for green luminescence and a 618/8 nm filter for red luminescence. The green and red luminescent signals were corrected for red and green luminescence filter overlap using filter calibration constants (determined using control cell lines expressing either the green or red CBLuc reporters using the procedures given in Davis et al., 2007). The %Activity was determined from the ratio of corrected green/red luminescent values. Green luminescent and ratio %Activity was determined by normalizing to the signal between of untreated cells (0% Activity)
# Keywords: luminescence, PMP22, CMT1A, NCGC, CMTA, qHTS
# Concentration-response curves were fitted to the signals arising from the green luminescence (PMP22 promoter driven expression) and the red luminescence (control promoter) as well as the calculated ratio. The concentration-effect curves were then classified based on curve quality (r2), response magnitude and degree of measured activity.
row,Compound,outcome
1,COc1ccccc1N1CCN(CCN2C(=O)CC3(CCCC3)CC2=O)CC1,inactive
2,C[N+](C)(C)CCO,inactive
3,NC(N)=NCCCCN=C(N)N,inactive
4,Brc1ccc([C@H]2CN3CCSC3=N2)cc1,inactive
5,O=C1NC(c2cccc([N+](=O)[O-])c2)=CCN1c1ccccc1O,inactive

# System: not listed separately
# Test: qHTS Assay for Identification of Small Molecule Inducers of Hypoxia Response (AID 2120; active = well fitted curve in the direction sought with a large enough effect in the signal ratio, with a control signal flat, not every such curve was filed as active; the % refers to the signal ratio)
# Conditions: hypoxia response reporter cells, beta-lactamase ratio readout; series mostly up to 104 µM
# How it was run: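 Cell-based qHTS for reporter induction: hypoxia response element controlled beta-lactamase in ME-180 cells. Compounds incubated 17 h at 37 degrees C; activity from blue/green (460/530 nm) ratio, inducers ranked by AC50.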
row,Compound,outcome
1,CC(=O)OC/C=C(C)/C=C/C=C(C)/C=C/C1=C(C)CCCC1(C)C,inactive
2,COc1cc(C=O)ccc1O,inactive
3,Nc1cccc2c(N)cccc12,inactive
4,O=C(Oc1ccccc1)c1ccccc1O,inactive
5,CC(C)C(C)(C)C(C)(C)C(C)(C)S,inactive
6,CC(C)(c1ccc(O)cc1)c1ccc(O)cc1,inactive
7,OCc1c[nH]c2ccccc12,inactive
8,CCCC(=O)c1cc(O)c(O)cc1O,inactive
9,O=C(NO)c1ccccc1,inactive
10,Brc1ccccc1-c1ccccc1,inactive
11,O=C(c1ccccc1)c1ccccc1,inactive
12,Oc1ccccc1,inactive
13,CCCCC(CC)COC(=O)c1ccccc1C(=O)O (configuration not stated),inactive
14,C1=CC2C3C=CC(C3)C2C1 (configuration not stated),inactive
15,CC(C)(C)c1ccc(O)c(O)c1,inactive
16,Cc1cc(C(C)(C)C)c(O)c(C(C)(C)C)c1,inactive
17,c1ccc2occc2c1,inactive

# Biological target: Ferritin light chain (Equus caballus) (UniProt P02791)
# Test: qHTS Validation Assay for Identification of Novel General Anesthetics (AID 2323)
# Conditions: horse apoferritin, anesthetic-site fluorescent probe displacement; series mostly up to 76.9 µM
# How it was run: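 Apoferritin from horse spleen (10 uM) was mixed with 1-aminoanthracene at 50% saturation in PBS, then compounds were added. After 10 min at room temperature, fluorescence was read (ex 380 nm, em 535 nm) and normalized to free-probe and complex controls.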
# Sequence of Ferritin light chain (Equus caballus) (P02791 2-175 limits assumed): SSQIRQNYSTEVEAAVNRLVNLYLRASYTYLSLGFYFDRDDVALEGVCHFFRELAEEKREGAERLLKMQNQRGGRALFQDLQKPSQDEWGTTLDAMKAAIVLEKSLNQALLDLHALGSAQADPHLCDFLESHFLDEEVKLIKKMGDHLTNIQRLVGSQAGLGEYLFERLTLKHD
row,Compound,outcome
1,COc1ccccc1N1CCN(CCN2C(=O)CC3(CCCC3)CC2=O)CC1,inactive
2,O=[N+]([O-])c1ccc(-c2nc(-c3ccc(F)cc3)c(-c3ccncc3)[nH]2)cc1,inactive
3,C[N+](C)(C)CCO,inactive
4,NC(N)=NCCCCN=C(N)N,inactive
5,Cn1cnc2c(NCc3ccccc3)nc(NCCO)nc21,inactive
6,C[C@]12CCC(=O)C=C1CC[C@@H]1[C@@H]2[C@@H](O)C[C@@]2(C)[C@H]1CC[C@]2(O)C(=O)COC(=O)CCC(=O)O,inactive
7,CN(C)c1cc2c(Nc3ccc4c(cnn4Cc4ccccc4)c3)ncnc2cn1,inactive

# Biological target: ATP-dependent DNA helicase Q1 (Homo sapiens) (UniProt P46063)
# Test: qHTS Validation Assay for Inhibitors of RecQ-Like Dna Helicase 1 (RECQ1) (AID 2353)
# Conditions: recombinant RECQ1 helicase DNA unwinding assay; series mostly up to 25.6 µM
# How it was run: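 RECQ1T1 50 nM; forked duplex (20 bp + 30-nt ss tails) 200 nM, ATP 2 mM final; pH 8.0, 2 mM MgCl2, 2.5 ug/ml poly(dI-dC); 15 min compound preincubation; discontinuous kinetic read over 2 h at RT.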
# Sequence of ATP-dependent DNA helicase Q1 (Homo sapiens) (P46063 whole entry, looked up): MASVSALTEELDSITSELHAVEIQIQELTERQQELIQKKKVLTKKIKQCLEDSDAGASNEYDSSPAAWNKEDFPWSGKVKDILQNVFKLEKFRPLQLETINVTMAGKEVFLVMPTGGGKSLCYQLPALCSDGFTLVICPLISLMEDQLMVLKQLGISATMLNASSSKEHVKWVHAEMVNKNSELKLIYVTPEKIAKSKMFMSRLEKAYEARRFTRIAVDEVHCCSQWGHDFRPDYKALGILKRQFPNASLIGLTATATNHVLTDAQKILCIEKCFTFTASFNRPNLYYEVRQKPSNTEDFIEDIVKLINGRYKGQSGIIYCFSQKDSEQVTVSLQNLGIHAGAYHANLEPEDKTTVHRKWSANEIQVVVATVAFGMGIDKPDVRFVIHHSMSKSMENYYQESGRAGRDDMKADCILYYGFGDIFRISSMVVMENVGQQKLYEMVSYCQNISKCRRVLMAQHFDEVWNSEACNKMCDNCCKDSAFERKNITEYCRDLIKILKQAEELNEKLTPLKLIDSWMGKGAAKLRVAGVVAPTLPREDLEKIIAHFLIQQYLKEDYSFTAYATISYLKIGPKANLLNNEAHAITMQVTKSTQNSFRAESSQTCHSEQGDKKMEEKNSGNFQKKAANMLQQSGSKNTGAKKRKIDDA
row,Compound,outcome
1,COc1ccccc1N1CCN(CCN2C(=O)CC3(CCCC3)CC2=O)CC1,inactive
2,C[N+](C)(C)CCO,inactive
3,CC(C)N(CCC(=O)c1ccc2ccccc2c1)Cc1ccccc1,inactive
4,NC(N)=NCCCCN=C(N)N,inactive
5,Cn1cnc2c(NCc3ccccc3)nc(NCCO)nc21,inactive
6,C[C@]12CCC(=O)C=C1CC[C@@H]1[C@@H]2[C@@H](O)C[C@@]2(C)[C@H]1CC[C@]2(O)C(=O)COC(=O)CCC(=O)O,inactive
7,Brc1ccc([C@H]2CN3CCSC3=N2)cc1,inactive
8,COc1cccc2c1[C@@H]1CN(CCCCn3c(=O)[nH]c4c(sc5ncc(-c6ccccc6)nc54)c3=O)C[C@@H]1CO2,inactive
9,CN(C)c1cc2c(Nc3ccc4c(cnn4Cc4ccccc4)c3)ncnc2cn1,inactive
10,O=C1NC(c2cccc([N+](=O)[O-])c2)=CCN1c1ccccc1O,inactive

# Biological target: RecQ-like DNA helicase BLM (Homo sapiens) (UniProt P54132)
# Test: qHTS Validation Assay for Inhibitors of Bloom's syndrome helicase (BLM) (AID 2364)
# Conditions: BLM helicase DNA unwinding, fluorescence, in vitro; series mostly up to 57.1 µM
# Text: Survival of cells and the faithful propagation of the genome depend on elaborate mechanisms of detecting and repairing DNA damage. Treatment of advanced cancer relies on radiation therapy or chemotherapy, which kill cancer cells by causing extensive DNA damage. It is often found, that cancer cells develop resistance to therapy through enhanced activity of DNA repair functions; this has led to an increased interest in developing drugs that interfere with DNA repair, which could sensitize cancer cells to conventional therapy.
# This validation qHTS assay pertains to human BLM, which is important in resolving abnormal DNA structures formed during replication or homologous recombination. Shutting down the expression of BLM leads to chromosomal instability and higher radiation sensitivity in cultured cells.
# The validation assay was a fluorescence quenching based kinetic qHTS for BLM Helicase DNA unwinding. The activity was measured as ATP-dependent separation of a 20-bp DNA duplex extended by 30-nt single-stranded tails (forked duplex). The forked DNA substrate was tagged with rhodamine fluorophore (carboxytetramethyl rhodamine, TAMRA) and BHQ-2 (Black Hole Quencher 2) dark quencher. Strand separation results in an increase in the fluorescence of TAMRA (excitation 525 nm, emission 598 nm). This substrate construct operates in a red-shifted region where very few compound library members have been noted to fluoresce (PubChem AIDs 593 and 594). An additional feature of the assay is the inclusion of 2.5 ug/ml poly (dIdC), to reduce interference by compounds such as DNA intercalators, a major source of false inhibitors.
# Ian Hickson, University of Oxford
# Opher Gileadi, Structural Genomics Consortium, University of Oxford
# Screening Center PI: Austin, C.P.
# Screening Center: NIH Chemical Genomics Center [NCGC]
# Three uL of reaction buffer (25 mM Tris-HCl (pH 8.0), 5 mM NaCl, 2 mM MgCl2, 1mM DTT, 0.01% Tween- 20, and 2.5 ug/ml poly(dI-dC), including enzyme (50 nM BLM), were dispensed into a 1536-well Greiner black assay plate via solenoid-valve based nanoliter dispensers. Compounds (23 nl each in columns 5-48) and control (23 nl each in column 2 as dose-response) were transferred via a Kalypsys pintool equipped with a 1536-pin array. The plates were incubated for 15 min at room temperature, and then 1 ul of substrates (200 nM DNA and 2 mM ATP, final concentrations) was added to start the reaction. The plate was transferred into a ViewLux high-throughput CCD imager where the reaction progress was measured in a discontinuous kinetic mode (two reads spaced 2 hours apart, with intermediate room temperature incubation of the covered assay plate) by using standard red-fluorescence optics (excitation filter 525 nm, emission filter 598 nm). Enzyme-free and vehicle (DMSO) controls were included for signal normalization.
# Sequence of RecQ-like DNA helicase BLM (Homo sapiens) (P54132 whole entry, looked up): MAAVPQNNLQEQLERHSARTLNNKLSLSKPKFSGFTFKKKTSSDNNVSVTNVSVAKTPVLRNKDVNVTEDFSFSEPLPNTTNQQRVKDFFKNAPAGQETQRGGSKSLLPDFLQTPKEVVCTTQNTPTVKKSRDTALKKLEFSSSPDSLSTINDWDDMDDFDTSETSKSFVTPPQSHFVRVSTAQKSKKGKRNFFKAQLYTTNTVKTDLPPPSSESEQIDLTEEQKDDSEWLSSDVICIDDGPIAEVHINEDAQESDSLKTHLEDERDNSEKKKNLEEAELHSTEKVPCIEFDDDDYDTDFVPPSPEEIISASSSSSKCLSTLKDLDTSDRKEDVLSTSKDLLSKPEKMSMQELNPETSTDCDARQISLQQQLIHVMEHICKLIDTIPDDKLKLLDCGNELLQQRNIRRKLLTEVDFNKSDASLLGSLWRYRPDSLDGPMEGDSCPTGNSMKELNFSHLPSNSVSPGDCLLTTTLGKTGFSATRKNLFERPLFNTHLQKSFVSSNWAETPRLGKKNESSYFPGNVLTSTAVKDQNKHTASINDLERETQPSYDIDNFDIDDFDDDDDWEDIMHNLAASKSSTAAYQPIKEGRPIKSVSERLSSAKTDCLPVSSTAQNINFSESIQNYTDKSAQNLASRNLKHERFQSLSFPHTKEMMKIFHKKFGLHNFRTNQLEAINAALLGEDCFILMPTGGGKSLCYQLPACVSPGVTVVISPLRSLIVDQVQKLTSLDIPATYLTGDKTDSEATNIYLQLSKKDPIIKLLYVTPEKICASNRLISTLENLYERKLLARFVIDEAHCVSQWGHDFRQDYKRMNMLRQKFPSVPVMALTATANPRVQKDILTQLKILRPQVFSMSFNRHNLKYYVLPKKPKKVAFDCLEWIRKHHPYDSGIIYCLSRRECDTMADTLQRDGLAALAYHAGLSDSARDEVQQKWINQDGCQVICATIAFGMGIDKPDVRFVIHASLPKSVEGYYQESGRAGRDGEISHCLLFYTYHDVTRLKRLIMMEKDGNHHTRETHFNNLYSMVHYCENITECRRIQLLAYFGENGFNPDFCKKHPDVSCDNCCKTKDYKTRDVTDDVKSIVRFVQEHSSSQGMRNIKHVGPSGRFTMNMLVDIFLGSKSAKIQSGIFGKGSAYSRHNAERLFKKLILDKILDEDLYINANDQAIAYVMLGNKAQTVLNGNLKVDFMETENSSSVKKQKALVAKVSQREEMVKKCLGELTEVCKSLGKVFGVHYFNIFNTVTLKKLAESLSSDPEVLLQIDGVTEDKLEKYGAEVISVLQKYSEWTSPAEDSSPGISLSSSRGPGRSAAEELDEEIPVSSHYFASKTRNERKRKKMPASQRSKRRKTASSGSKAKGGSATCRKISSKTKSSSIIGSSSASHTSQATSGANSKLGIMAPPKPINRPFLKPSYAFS
row,Compound,outcome
1,COc1ccccc1N1CCN(CCN2C(=O)CC3(CCCC3)CC2=O)CC1,inactive
2,NC(N)=NCCCCN=C(N)N,inactive
3,Cn1cnc2c(NCc3ccccc3)nc(NCCO)nc21,inactive
4,C[C@]12CCC(=O)C=C1CC[C@@H]1[C@@H]2[C@@H](O)C[C@@]2(C)[C@H]1CC[C@]2(O)C(=O)COC(=O)CCC(=O)O,inactive
5,COc1cccc2c1[C@@H]1CN(CCCCn3c(=O)[nH]c4c(sc5ncc(-c6ccccc6)nc54)c3=O)C[C@@H]1CO2,inactive
6,O=C1NC(c2cccc([N+](=O)[O-])c2)=CCN1c1ccccc1O,inactive
